Measurements published in PubChem BioAssay (EPA / NIEHS).
Results filed as inconclusive are left out. Activity calls are given as the source filed them. The calls were made as follows: active = hit-call score of the fitted dose curve at least 0.9, where 1 is the maximum; inconclusive = response in the unintended direction; inactive = score below 0.9.

Experiments:
[1] = molecular target: Androgen Receptor/SRC-1 Co-activator, AR (gene 367) (UniProt P10275); experiment: OT_AR_ARSRC1_0960: Odyssey Thera (OT) 16-hour HEK293T Protein-Complementation Assay for Androgen Receptor/SRC-1 Co-activator (AID 2283353);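 also: actives raise the signal above DMSO so potency reflects increased AR and SRC-1 complex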
In short: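 HEK293T cells stably expressing AR and SRC-1 fused to split Venus YFP fragments via (Gly4Ser)2 linkers were dosed for 16 h. Nuclear/cytoplasmic fluorescence ratio at 488 nm, ≥400 cells per image, fitted for gain of signal versus DMSO.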

[2] = molecular target: Androgen Receptor/SRC-1 Co-activator, AR (gene 367) (UniProt P10275); experiment: OT_AR_ARSRC1_0480: Odyssey Thera (OT) 8-hour HEK293T Protein-Complementation Assay for Androgen Receptor/SRC-1 Co-activator (AID 2283354);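 also: hits raise the complementation signal above DMSO so AC50 marks enhancers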
In short: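 HEK293T cells stably expressing AR and SRC-1 fused to Venus YFP fragments, imaged 8 h after dosing. Complementation fluorescence scored as nuclear/cytoplasmic ratio at 488 nm in at least 400 cells per image; gain fitted versus DMSO.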

[3] = molecular target: Estrogen receptor (Homo sapiens) + Estrogen receptor beta (Homo sapiens) (UniProt P03372+Q92731); experiment: OT_ER_ERaERb_1440: Odyssey Thera (OT) 24-hour HEK293T Protein-Complementation Assay for Estrogen Receptor-alpha/-beta Homodimer (AID 2283356);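 also: heteromer of ER alpha and ER beta binding domains; hits raise reporter fluorescence and both agonists and antagonists give an increase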
In short: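 Fragment complementation between ER alpha (310-547) and ER beta (263-489) ligand-binding domains in HEK293T cells; signal read 24 h post-dosing by laser scanning cytometer. Gain of fluorescence relative to DMSO fitted.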

[4] = molecular target: Estrogen receptor beta (Homo sapiens) (UniProt Q92731); experiment: OT_ER_ERbERb_0480: Odyssey Thera (OT) 8-hour HEK293T Protein-Complementation Assay for Estrogen Receptor-beta/-beta Homodimer (AID 2283357);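 also: active means signal gain over DMSO baseline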
In short: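 Fluorescence intensity, nuclear for agonists and nuclear plus cytoplasmic for antagonists, was quantified by laser scanning cytometry versus vehicle after 8 h treatment. The cells were HEK293T stably carrying ER beta LBD fragment-complementation partners.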

[5] = molecular target: rat Mineralocorticoid Receptor (MR), Nr3c2 (gene 25672) (UniProt P22199); experiment: NVS_NR_rMR: NovaScreen (NVS) Nuclear Receptor Binding Assay for rat Mineralocorticoid Receptor (MR) (AID 2283355)
In short: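 Cell-free radioligand binding to mineralocorticoid receptor from adrenalectomized rat brain supernatant, scintillation counting after 24 h. Primary screen in duplicate at 25 uM; actives retested in concentration series. Loss of specific binding versus DMSO.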

PGR (gene 5241) = PGR (gene 5241) (UniProt P06401); experiment: NVS_NR_hPR: NovaScreen (NVS) Nuclear Receptor Binding Assay for human Progestron Receptor (PR) (AID 2283360);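 also: active means loss of bound radioligand signal versus DMSO baseline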
In short: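 Cell-free radioligand binding using receptor protein extracted from T47D cells, read by scintillation counting 18 hours after dosing. Loss of signal relative to DMSO baseline indicates displacement; primary screen single concentration 25 uM in duplicate, actives followed in concentration series.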

[6] = molecular target: Retinoic acid receptor alpha (Homo sapiens) (UniProt P10276); experiment: NVS_NR_hRAR_Antagonist: NovaScreen (NVS) Nuclear Receptor Binding Assay for human Retinoic Acid Alpha Receptor Antagonism (RAR) (AID 2283358)
In short: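 Cell-free TR-FRET binding assay with extracted human RARalpha in antagonist mode, read 2 h after dosing. Loss of signal was fitted relative to DMSO; the primary screen used 25 uM in duplicate, with concentration series on follow-up.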

[7] = molecular target: human Thyroid Receptor Alpha (TRa), THRA (gene 7067) (UniProt P10827); experiment: NVS_NR_hTRa_Antagonist: NovaScreen (NVS) Nuclear Receptor Binding Assay for human Thyroid Receptor Alpha Antagonism (TRa) (AID 2283362);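 also: activity is loss of signal relative to DMSO baseline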
In short: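 Actives from a duplicate 25 uM single-point screen were retested in concentration series. The cell-free antagonist-format binding assay was read by AlphaLISA chemiluminescence at 1 h, scored as signal loss relative to DMSO.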

Estrogen receptor (Homo sapiens) + Estrogen receptor beta (Homo sapiens), sequence (P03372 whole entry, looked up, the tested form may be a part): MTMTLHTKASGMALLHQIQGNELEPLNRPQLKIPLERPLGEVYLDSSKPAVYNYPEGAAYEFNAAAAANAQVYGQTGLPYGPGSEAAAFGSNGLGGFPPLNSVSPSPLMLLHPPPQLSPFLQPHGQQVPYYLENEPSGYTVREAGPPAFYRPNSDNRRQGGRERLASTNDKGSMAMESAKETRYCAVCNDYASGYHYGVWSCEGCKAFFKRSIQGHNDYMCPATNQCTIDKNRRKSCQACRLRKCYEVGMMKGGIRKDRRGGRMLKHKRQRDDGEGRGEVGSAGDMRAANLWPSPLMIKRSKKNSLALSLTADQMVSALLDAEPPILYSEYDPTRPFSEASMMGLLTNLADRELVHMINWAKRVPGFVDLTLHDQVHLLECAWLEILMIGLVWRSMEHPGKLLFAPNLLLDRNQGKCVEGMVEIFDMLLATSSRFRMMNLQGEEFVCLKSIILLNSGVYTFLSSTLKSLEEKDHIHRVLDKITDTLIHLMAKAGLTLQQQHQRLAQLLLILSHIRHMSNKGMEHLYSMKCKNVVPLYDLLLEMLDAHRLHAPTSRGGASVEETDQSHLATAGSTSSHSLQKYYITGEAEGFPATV
Estrogen receptor (Homo sapiens) + Estrogen receptor beta (Homo sapiens), sequence (Q92731 whole entry, looked up, the tested form may be a part): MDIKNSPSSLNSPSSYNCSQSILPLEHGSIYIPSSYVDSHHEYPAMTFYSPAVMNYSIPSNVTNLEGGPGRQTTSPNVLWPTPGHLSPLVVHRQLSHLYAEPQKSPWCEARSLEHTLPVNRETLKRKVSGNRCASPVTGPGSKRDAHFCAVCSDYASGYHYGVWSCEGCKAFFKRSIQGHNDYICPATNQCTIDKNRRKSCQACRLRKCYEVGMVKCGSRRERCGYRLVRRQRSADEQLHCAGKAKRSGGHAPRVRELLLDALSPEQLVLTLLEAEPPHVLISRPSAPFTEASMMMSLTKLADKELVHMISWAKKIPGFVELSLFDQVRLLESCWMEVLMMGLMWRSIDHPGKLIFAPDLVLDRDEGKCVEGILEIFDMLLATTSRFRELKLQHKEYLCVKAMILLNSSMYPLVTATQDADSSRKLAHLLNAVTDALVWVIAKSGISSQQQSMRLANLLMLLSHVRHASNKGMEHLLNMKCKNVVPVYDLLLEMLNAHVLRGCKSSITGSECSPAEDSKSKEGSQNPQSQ
Estrogen receptor beta (Homo sapiens), sequence (Q92731 whole entry, looked up, the tested form may be a part): as above
Androgen Receptor/SRC-1 Co-activator, AR (gene 367), sequence (P10275 whole entry, looked up, the tested form may be a part): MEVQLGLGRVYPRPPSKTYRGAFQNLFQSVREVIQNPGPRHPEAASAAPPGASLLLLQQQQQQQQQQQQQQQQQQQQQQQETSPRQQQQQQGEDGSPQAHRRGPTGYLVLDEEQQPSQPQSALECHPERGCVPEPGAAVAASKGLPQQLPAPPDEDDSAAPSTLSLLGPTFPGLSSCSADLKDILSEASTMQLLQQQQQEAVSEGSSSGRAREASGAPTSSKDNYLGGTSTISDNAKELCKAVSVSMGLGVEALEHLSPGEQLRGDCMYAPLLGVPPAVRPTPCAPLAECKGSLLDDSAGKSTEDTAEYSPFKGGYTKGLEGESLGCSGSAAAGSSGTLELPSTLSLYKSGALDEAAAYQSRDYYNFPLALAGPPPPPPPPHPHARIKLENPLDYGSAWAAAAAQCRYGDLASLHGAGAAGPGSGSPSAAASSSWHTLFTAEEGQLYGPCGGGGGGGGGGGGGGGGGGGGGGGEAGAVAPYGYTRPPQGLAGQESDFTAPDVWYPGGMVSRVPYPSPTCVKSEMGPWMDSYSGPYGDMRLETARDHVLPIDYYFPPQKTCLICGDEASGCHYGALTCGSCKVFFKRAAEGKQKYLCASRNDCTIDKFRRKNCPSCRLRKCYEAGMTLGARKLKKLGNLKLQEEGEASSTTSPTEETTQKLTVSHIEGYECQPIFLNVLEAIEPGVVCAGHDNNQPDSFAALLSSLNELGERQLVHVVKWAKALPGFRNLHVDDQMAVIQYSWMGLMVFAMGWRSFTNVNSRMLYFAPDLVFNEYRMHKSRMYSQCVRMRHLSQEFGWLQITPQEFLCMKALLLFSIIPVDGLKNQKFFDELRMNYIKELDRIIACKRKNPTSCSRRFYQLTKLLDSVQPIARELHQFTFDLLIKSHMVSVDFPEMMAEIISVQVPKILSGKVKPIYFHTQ
Retinoic acid receptor alpha (Homo sapiens), sequence (P10276 whole entry, looked up): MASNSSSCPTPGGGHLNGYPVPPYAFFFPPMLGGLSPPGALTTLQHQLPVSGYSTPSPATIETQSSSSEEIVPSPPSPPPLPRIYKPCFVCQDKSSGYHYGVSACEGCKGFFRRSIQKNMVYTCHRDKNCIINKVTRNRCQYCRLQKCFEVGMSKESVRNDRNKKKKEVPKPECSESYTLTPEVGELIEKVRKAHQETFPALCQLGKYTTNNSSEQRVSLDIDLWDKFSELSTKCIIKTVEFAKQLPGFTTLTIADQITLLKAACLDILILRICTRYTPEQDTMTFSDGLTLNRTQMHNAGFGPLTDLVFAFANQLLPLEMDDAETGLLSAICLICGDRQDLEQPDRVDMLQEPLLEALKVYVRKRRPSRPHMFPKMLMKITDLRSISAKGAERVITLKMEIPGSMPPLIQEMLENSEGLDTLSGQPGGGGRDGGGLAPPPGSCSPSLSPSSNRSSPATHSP
rat Mineralocorticoid Receptor (MR), Nr3c2 (gene 25672), sequence (P22199 whole entry, looked up): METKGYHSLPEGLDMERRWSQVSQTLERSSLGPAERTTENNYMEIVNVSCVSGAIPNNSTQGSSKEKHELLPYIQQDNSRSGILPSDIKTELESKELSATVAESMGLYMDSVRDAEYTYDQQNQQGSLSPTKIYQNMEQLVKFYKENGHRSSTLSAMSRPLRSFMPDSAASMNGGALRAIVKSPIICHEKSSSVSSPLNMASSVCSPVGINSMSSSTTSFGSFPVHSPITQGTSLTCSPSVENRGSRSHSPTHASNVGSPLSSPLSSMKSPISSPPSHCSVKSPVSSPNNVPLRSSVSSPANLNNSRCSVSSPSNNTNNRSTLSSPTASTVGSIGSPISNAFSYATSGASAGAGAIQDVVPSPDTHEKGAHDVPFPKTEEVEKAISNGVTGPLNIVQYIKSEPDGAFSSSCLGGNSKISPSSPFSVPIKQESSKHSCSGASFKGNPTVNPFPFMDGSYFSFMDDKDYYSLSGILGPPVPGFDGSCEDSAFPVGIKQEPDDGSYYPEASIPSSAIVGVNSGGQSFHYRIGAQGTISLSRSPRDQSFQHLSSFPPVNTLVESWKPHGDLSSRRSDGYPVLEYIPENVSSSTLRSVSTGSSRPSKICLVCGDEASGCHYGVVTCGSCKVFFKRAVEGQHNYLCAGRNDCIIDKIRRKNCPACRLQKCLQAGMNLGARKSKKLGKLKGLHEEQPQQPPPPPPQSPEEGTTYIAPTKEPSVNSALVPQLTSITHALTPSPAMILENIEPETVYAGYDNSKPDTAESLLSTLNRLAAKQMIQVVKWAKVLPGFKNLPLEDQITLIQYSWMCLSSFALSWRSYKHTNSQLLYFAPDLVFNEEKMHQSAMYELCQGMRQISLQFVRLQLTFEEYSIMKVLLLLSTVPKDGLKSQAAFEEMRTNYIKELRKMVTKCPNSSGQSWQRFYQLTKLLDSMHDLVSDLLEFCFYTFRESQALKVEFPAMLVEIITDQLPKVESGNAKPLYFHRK
PGR (gene 5241), sequence (P06401 whole entry, looked up): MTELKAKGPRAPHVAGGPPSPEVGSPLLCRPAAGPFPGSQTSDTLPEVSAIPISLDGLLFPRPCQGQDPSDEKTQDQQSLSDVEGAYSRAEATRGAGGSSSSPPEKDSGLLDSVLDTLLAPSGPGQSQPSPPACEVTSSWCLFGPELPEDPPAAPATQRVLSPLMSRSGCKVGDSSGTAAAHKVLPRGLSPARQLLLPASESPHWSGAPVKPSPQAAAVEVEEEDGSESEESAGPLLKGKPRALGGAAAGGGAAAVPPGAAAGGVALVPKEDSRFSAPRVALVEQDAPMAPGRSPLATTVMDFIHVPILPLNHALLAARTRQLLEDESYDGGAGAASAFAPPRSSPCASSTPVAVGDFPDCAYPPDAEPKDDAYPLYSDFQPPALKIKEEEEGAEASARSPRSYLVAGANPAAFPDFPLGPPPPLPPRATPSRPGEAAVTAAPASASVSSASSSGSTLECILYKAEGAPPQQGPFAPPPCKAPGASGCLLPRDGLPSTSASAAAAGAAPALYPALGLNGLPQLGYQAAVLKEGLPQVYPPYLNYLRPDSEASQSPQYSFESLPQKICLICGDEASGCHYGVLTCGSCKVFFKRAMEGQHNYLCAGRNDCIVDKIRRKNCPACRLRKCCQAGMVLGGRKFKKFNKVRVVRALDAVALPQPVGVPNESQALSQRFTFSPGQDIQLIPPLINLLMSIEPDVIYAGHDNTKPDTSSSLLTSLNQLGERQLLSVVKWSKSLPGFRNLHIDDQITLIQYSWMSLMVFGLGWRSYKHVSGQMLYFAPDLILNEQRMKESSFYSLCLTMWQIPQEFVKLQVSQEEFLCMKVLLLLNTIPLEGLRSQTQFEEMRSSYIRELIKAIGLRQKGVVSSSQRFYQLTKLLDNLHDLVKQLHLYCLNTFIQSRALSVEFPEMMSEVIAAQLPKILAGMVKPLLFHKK
human Thyroid Receptor Alpha (TRa), THRA (gene 7067), sequence (P10827 whole entry, looked up): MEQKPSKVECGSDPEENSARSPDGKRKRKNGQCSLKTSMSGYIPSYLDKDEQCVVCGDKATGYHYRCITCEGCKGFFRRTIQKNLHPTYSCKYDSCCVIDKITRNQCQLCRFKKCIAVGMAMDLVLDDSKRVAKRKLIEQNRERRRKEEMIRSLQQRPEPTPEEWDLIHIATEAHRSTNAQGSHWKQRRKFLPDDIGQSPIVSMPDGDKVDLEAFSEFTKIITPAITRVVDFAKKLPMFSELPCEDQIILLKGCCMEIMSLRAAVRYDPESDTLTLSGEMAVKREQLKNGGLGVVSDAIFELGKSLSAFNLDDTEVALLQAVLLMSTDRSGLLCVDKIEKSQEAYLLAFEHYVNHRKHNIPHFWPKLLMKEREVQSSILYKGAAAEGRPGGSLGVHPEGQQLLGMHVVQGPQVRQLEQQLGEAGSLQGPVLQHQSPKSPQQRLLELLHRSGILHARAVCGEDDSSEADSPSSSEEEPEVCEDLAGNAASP

Q: Which results are given for `Cc1ccc(-c2c(Cl)nc(C#N)n2S(=O)(=O)N(C)C)cc1`?
A: AC50 [1]: 27.1 µM (active); outcome [2]: inactive; outcome [3]: inactive; outcome [4]: inactive

Q: `CN(C)C(=S)SSC(=S)N(C)C` was tested. Which AC50 [1] did it give?
A: Its AC50 is 26.2 µM (active).

Q: And the outcome [2]?
A: The outcome was “inactive”.

Q: What about the outcome [3] of the same compound?
A: Its outcome is “inactive”.

Q: What about the outcome [4] of the same compound?
A: Its outcome is “inactive”.

Q: What does the source list for `COC(=O)C(C)Oc1ccc(Oc2ccc(Cl)cc2Cl)cc1` (stereo unspecified)?
A: outcome [5]: inactive; outcome [4]: inactive

Q: How did the outcome [1] turn out when `CCCCNC(=O)n1c(NC(=O)OC)nc2ccccc21` was run?
A: Its outcome is “inactive”.

Q: And the outcome [2]?
A: Its outcome is “inactive”.

Q: And the outcome [5]?
A: The outcome was “inactive”.

Q: What about the outcome [3] of the same compound?
A: Its outcome is “inactive”.

Q: And the outcome [4]?
A: Its outcome is “inactive”.

Q: `O=C(Nc1ccccc1)Nc1ccnc(Cl)c1` was tested. Which outcome [1] did it give?
A: The outcome was “inactive”.

Q: And the outcome [2]?
A: The outcome was “inactive”.

Q: Which outcome [1] does the source give for `CCOC(=O)CC(SP(=S)(OC)OC)C(=O)OCC` (stereo unspecified) here?
A: The outcome was “inactive”.

Q: What about the outcome [2] of the same compound?
A: The outcome was “inactive”.

Q: And the outcome (PGR (gene 5241))?
A: Its outcome is “inactive”.

Q: Which results are given for `N#Cc1nn(-c2c(Cl)cc(C(F)(F)F)cc2Cl)c(N)c1S(=O)C(F)(F)F` (stereo unspecified)?
A: AC50 [1]: 22.7 µM (active); outcome [2]: inactive; outcome [3]: inactive; outcome [6]: inactive

Q: `CC(C)(C)c1ccc(CSc2cnn(C(C)(C)C)c(=O)c2Cl)cc1` was tested. Which outcome [3] did it give?
A: The outcome was “inactive”.

Q: And the outcome [4]?
A: The outcome was “inactive”.

Q: How did the outcome [3] turn out when `N#CC(CCc1ccc(Cl)cc1)(Cn1cncn1)c1ccccc1` (stereo unspecified) was run?
A: The outcome was “inactive”.

Q: What about the outcome [4] of the same compound?
A: Its outcome is “inactive”.

Q: What does the source list for `CC1=C(C(=O)Nc2ccccc2)SCCO1`?
A: outcome [1]: inactive; outcome [2]: inactive; outcome [3]: inactive; outcome [4]: inactive

Q: Which results are given for `CC(C)C1(C)N=C(c2nc3ccccc3cc2C(=O)O)NC1=O` (stereo unspecified)?
A: outcome [3]: inactive; outcome [4]: inactive

Q: Which AC50 [1] does the source give for `CS/C(C)=N/OC(=O)N(C)SN(C)C(=O)O/N=C(\C)SC` here?
A: The AC50 was 78.2 µM (active).

Q: What about the AC50 [2] of the same compound?
A: The AC50 was 72.2 µM (active).

Q: And the outcome [3]?
A: The outcome was “inactive”.

Q: What about the outcome [4] of the same compound?
A: Its outcome is “inactive”.

Q: Which AC50 [3] does the source give for `OC(c1ccc(Cl)cc1)(c1cncnc1)c1ccccc1Cl` (stereo unspecified) here?
A: Its AC50 is 12.1 µM (active).

Q: And the AC50 [4]?
A: Its AC50 is 12.5 µM (active).

Q: Which results are given for `CO/C=C(/C(=O)OC)c1ccccc1Oc1cc(Oc2ccccc2C#N)ncn1`?
A: outcome [1]: inactive; outcome [2]: inactive; outcome [3]: inactive; outcome [6]: inactive; outcome (PGR (gene 5241)): inactive; outcome [7]: inactive
